Compound activity deposited in PubChem by The Scripps Research Institute Molecular Screening Center.
GPR151 activ – activators of human GPR151, primary screen, cell-based, PathHunter beta-arrestin, luminescence | G-protein coupled receptor 151 (Homo sapiens), Q8TDV0 | PathHunter beta-arrestin GPR151 cells | activation, % at 11.2 µM | 650,000 compounds, 1% hits; in the data active means activation above about 4.9%;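 further: 0% = median of compound wells and 100% = cells with positive control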
MITF inh – MITF inhibitors, primary screen, biochemical, AlphaScreen, human | AlphaScreen MITF homodimerization, bead proximity signal | Microphthalmia-associated transcription factor (Homo sapiens), O75030 | inhibition, % at 2.6 µM | 650,000 compounds, 0.91% hits; in the data active means inhibition above about 50%;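 further: 0% = vehicle wells with protein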
TEAD-YAP inh – TEAD-YAP interaction inhibition, primary screen, TEAD-YAP interaction inhibitor project, luminescence, HEK-TIYL cells | TEAD-Gal4/YAP UAS-luciferase luminescence | inhibition, % at 9.12 µM | 640,000 compounds, 1.4% hits | AID 1259422, 2018; in the data active means inhibition above about 32%;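 further: 0% = median of test compound wells and 100% = reference inhibitor wells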
FBW7 activator – FBW7 E3 ligase activators, primary screen, biochemical, AlphaScreen, human. F-box/WD repeat-containing protein 7 (Homo sapiens), Q969H0. AlphaScreen FBW7–phospho-cyclin E peptide binding, activator screen. normalized activity (activation), % at 26.1 µM. 650,000 compounds, 0.13% hits. AID 1259310, 2017; in the data active means normalized activity above about 1.9%;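 further: purified mutant Fbw7 with reduced substrate affinity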
GPR151 confirm – GPR151 activators, triplicate retest, confirmation, cell-based, PathHunter beta-arrestin, luminescence | shares compounds with GPR151 activ | GPR151 PathHunter beta-arrestin cells, 90 min; % of EA-reagent control over plate median | activation, % at 11.2 µM | 6,700 tested, under 10 active | AID 1508609, 2020;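 active means mean percent activation across replicates above the confirmation screen cutoff of 4.91%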
GPR119 ag – GPR119 activators in beta-arrestin cells, counter-screen for GPR151 activator project, cell-based, PathHunter beta-arrestin, luminescence, triplicate. shares compounds with GPR151 activ. 90 min; 0 = compound-well median, 100 = enzyme-acceptor control. activation, % at 11.2 µM. 6,700 compounds, 0.3% hits. AID 1508611, 2020;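 active means mean percent activation in the counterscreen above 29.09%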;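 further: counterscreen on off-target GPR119 to flag nonselective hits from the GPR151 activator screen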
Target sequence (Q8TDV5 whole entry, looked up): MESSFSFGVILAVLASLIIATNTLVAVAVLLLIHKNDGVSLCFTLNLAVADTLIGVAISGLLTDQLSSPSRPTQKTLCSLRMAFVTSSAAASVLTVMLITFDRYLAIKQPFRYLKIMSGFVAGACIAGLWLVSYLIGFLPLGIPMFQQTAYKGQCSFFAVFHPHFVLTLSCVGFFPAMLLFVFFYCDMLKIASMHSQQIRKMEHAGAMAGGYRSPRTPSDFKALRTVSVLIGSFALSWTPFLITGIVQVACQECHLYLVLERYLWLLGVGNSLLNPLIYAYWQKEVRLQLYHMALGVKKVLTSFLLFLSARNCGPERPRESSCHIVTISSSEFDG
Active calls of the source: *; / = not tested or not shown; ! = a repeat was not active. A selection: hits, their analogues and other compounds. The true share with any hit is near 3.5%.

SMILES | GPR151 activ | MITF inh | TEAD-YAP inh | FBW7 activator | GPR151 confirm | GPR119 ag
O=C(COC(=O)C1CCC1)Nc1ccccc1 | -1.4 | 11.4 | 0.8 | 0.0 | / | /
Cc1ccc(-n2cnnn2)c(S(=O)(=O)N2CCOCC2)c1 | 5.4* | 1.2 | 6.3 | -0.1 | 0.1 | 5.6
CC(C)N1CCC(N2CCN(Cc3ccc(-c4ccc(Cl)cc4)o3)CC2CCO)CC1 (centres undefined) | 6.6* | 4.8 | -1.2 | 0.0 | 1.6 | 13.4
COc1ccc(CCNC(=O)CSc2cc(C)[nH]c(=O)n2)cc1OC | -0.9 | 11.7 | 16.7 | 0.9 | / | /
O=C(/C=C/Nc1ccccc1F)c1ccc(Br)cc1 | -2.3 | 23.0 | -46.9 | 0.8 | / | /
O=C1NN(c2cccc(Cl)c2)C(=O)/C1=C\c1ccc(-c2ccc3c(c2)C(=O)NC3=O)o1 | -0.2 | 0.7 | 1.4 | 0.0 | / | /
C#C[C@]1(OC(C)=O)CC[C@H]2[C@@H]3CCC4=CC(=O)CC[C@@H]4[C@H]3CCC21C (some centres undefined) | 9.3* | -1.4 | / | 0.2 | -0.6 | -4.1
CCCc1cc(C(N)=O)c(NC(=O)C2CCCO2)s1 (centres undefined) | 10.1* | 21.2 | -1.3 | 0.3 | 0.6 | 13.5
COc1ccc(S(=O)(=O)N2CCCC(C(=O)c3sccc3C)C2)cc1OC (centres undefined) | 1.2 | 3.9 | 9.6 | -0.1 | / | /
Cn1c2ccccc2c2nnc(SCC(=O)c3ccccc3)nc21 | 5.5* | -17.0 | 1.0 | -0.3 | -0.2 | -2.6
O=[N+]([O-])c1ccc(S(=O)(=O)Nc2ccc(-c3nc4ccccc4[nH]3)cc2)cc1 | 0.0 | -4.3 | -18.4 | -0.1 | / | /
O=c1cc(-c2cc(O)c(O)c([C@@H]3O[C@H](CO)[C@@H](O)[C@H](O)[C@H]3O)c2)oc2cc(O[C@@H]3O[C@H](CO)[C@@H](O)[C@H](O)[C@H]3O)cc(O)c12 | 0.2 | -16.5 | 16.4 | -0.3 | / | /
COc1ccc(C(=O)Nc2nc3c(s2)CN(Cc2ccccc2)CC3)cc1OC | 1.8 | 3.2 | 1.1 | 0.0 | / | /
c1ccc(OCCNc2ncnc3nc(Nc4cnccn4)[nH]c23)cc1 | 5.7* | 4.1 | 4.2 | 0.0 | -1.5 | -2.1
Clc1cccc(OCCn2cncn2)c1 | -0.6 | -5.5 | -6.0 | -0.1 | / | /
CC(C)COC(=O)NC(C)(C)c1ccncc1 | 0.4 | 7.3 | -4.0 | 0.2 | / | /
COc1cccc(-c2cc(CC(=O)NCCC3=CCCCC3)no2)c1 | 6.1* | -7.2 | -16.8 | -0.1 | -0.5 | -3.9
CCCN1C(=O)c2ccc(C(=O)Nc3ccc(O)cc3C)cc2C1=O | -1.7 | 3.9 | 5.5 | 0.1 | / | /
C=CCn1c(SCC(=O)Nc2ccccc2F)nc2sc3c(c2c1=O)CCC(C)C3 (centres undefined) | 8.7* | 1.5 | 6.6 | 0.4 | -0.1 | -8.6
COc1ccc([N+](=O)[O-])cc1NC(=O)c1cn(C)c(=O)c2cc(OC)c(OC)cc12 | 0.5 | 1.7 | 5.2 | 0.1 | / | /
COc1ccc(CC(=O)NNC(=O)CSc2nc(C)c(C)c(=O)[nH]2)cc1 | 6.3* | 8.4 | 4.9 | 0.0 | -0.3 | -6.3
CCN(CC)CCCCNc1ncc2cc(-c3cc(OC)cc(OC)c3)c(NC(=O)NC(C)(C)C)nc2n1 | 5.3* | 4.7 | / | / | -0.8 | 4.5
CC(=O)c1cccc(NC(=O)c2cnn3c(C(F)(F)F)cc(-c4ccco4)nc23)c1 | 5.1* | -8.9 | 3.9 | -0.1 | 0.5 | 1.3
COC(=O)c1ccc(NC(=O)CSc2c(C)cnc3c2c(=O)n(C)c(=O)n3C)cc1 | 1.1 | 10.1 | 14.6 | 0.0 | / | /
COC(=O)c1ccc(C(=O)OC)c(NS(=O)(=O)c2ccc(OC)c(Cl)c2Cl)c1 | 9.5* | 12.4 | -5.7 | 1.0 | 0.5 | -13.9
SMILES | GPR151 activ | MITF inh | TEAD-YAP inh | FBW7 activator | GPR151 confirm | GPR119 ag
O=C(O)CCN1C(=O)CSC1=S | 0.8 | 5.5 | 9.8 | 0.0 | / | /
Cc1ccc(C(=O)Cn2c(C(=O)O)cc3ccccc32)cc1 | 1.3 | -2.2 | 3.5 | -0.1 | / | /
COCCOC(=O)c1c(C)oc2ccc(OCC#N)cc12 | 11.3* | 4.1 | -11.1 | 0.1 | -0.6 | -7.0
CCC(C)NC(=O)C1C2C(=O)N(Cc3ccccc3)CC23C=CC1(C)O3 (centres undefined) | 8.7* | 9.1 | 7.7 | -0.1 | -0.5 | -7.9
Fc1cc(-c2ccnc(Nc3ccc(-n4ccnn4)cc3)n2)cc(N2CCOCC2)c1 | 0.6 | -3.1 | 19.8 | 0.1 | / | /
Cc1cn2c3c(=O)n(CC(C)C)c(=O)n(C)c3nc2n1C | 5.6* | 12.5 | 4.8 | 0.0 | -0.7 | 5.8
CCN(CC)c1ccc(Nc2ncnc3ccc(Br)cc23)cc1 | 0.4 | 3.6 | 7.0 | -0.4 | / | /
COc1ccc(C2=N/C(=C/c3cccc(OC)c3OC)C(=O)O2)cc1Br | 5.0* | 7.9 | -2.5 | 0.0 | -1.4 | 1.0
CC(C)(NC(=O)NC(=O)c1c(F)cccc1F)c1ccncc1 | 0.3 | -0.6 | 3.5 | 0.0 | / | /
COC(=O)C(C)n1c(=O)c2c(nc3n(-c4ccc(C)c(C)c4)c(C)c(C)n23)n(C)c1=O (centres undefined) | 5.3* | 4.5 | -1.1 | -0.1 | 0.1 | 3.7
N#CC1=C(N)Oc2n[nH]c(-c3cccc([N+](=O)[O-])c3)c2C1c1ccc(Cl)c(Cl)c1 (centres undefined) | 7.9* | 5.2 | 3.4 | -0.4 | -0.8 | -5.5
Cc1ccc(S(=O)(=O)n2cc(-c3ccnc(N)c3)c3cc(Br)cnc32)cc1 | 7.6* | / | / | / | -0.3 | -2.0
CCCSc1ncnc2c1cnn2-c1ccccc1 | 0.7 | -2.4 | -19.8 | 0.1 | / | /
CCOC(=O)c1c(-c2ccc(OC)c(OC)c2)csc1NC(=O)CN1CCCC1 | 0.7 | -11.7 | 4.9 | 0.2 | / | /
CCN(CC)S(=O)(=O)c1cccc(-c2cn3cccnc3n2)c1 | -1.3 | 7.4 | 6.9 | 0.1 | / | /
CC(=O)Nc1cccc(N=Cc2cc([N+](=O)[O-])cc(C)c2O)c1 | 7.4* | 3.7 | -25.8 | 0.2 | -0.7 | 3.1
N#CC1=C(N)Oc2c([nH]c(=O)[nH]c2=O)C1c1cccc([N+](=O)[O-])c1 (centres undefined) | -0.3 | 10.3 | 4.2 | -0.9 | / | /
COc1ccc(/C=C2/NC(=O)N(c3cccc(Cl)c3)C2=O)c(OC)c1 | 5.7* | 18.0 | -6.2 | -0.1 | 2.4 | 2.6
CCCCN(C)c1nnc(NC(=O)Nc2ccc(Cl)cc2)s1 | 7.5* | 5.0 | -10.7 | -0.2 | 0.9 | 1.4
CCOC(=O)C(=CNc1cc(C)nn1-c1ccccc1)C(=O)OCC | 6.6* | 0.5 | -0.4 | -0.1 | -1.4 | -9.8
CCCOC(=O)c1c(N)sc2c1CCC(C)C2 (centres undefined) | 0.7 | 0.6 | -8.6 | 0.0 | / | /
O=C(Nc1ccc(C23CC4CC(CC(C4)C2)C3)cc1)c1cc([N+](=O)[O-])ccc1Cl | -0.2 | 12.1 | 29.9 | 0.0 | / | /
